# Measurements from PubChem BioAssay AID881 (National Center for Advancing Translational Sciences (NCATS), 2007).
# Out of some 110,000 compounds screened, about 610 (0.55%) were called active. About 3% were inconclusive and are not listed. The call rests on the fitted dose curve; in most records, active means well fitted inhibition curve with a large enough effect; inconclusive means small, poorly fitted or top-dose-only effect; inactive means no such curve, though single readings can be large or run the other way. The full list was thinned out, with actives kept by preference.
# Molecular target: Polyunsaturated fatty acid lipoxygenase ALOX15B (Homo sapiens) (UniProt O15296)
# Sequence (O15296 whole entry, looked up): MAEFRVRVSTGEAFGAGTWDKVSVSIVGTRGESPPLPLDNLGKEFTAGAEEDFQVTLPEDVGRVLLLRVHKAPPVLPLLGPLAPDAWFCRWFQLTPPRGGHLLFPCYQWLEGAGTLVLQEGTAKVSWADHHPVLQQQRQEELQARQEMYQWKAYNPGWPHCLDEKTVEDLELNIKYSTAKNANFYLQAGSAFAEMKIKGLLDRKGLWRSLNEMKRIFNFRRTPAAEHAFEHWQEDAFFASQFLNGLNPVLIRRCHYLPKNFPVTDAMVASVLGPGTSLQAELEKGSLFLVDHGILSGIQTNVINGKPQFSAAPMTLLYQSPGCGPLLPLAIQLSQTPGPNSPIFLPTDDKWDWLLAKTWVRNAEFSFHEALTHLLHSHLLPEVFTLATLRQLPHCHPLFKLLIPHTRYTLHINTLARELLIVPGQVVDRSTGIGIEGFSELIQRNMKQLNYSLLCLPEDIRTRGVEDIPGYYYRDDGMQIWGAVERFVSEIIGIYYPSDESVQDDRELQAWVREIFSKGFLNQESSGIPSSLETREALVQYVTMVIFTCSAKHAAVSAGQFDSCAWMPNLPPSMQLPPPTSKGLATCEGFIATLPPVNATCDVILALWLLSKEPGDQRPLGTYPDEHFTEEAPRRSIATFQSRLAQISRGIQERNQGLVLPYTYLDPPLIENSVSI
# Assay: qHTS Assay for Inhibitors of 15-hLO-2 (15-human lipoxygenase 2); further: nearly all actives have a fitted effect of over 60% in size
# Conditions: purified 15hLO-2, xylenol orange hydroperoxide absorbance; series mostly up to 0.0915 µM; activity change, negative = inhibition: at the top concentration
# Source text: Assay Overview: NIH Molecular Libraries Screening Centers Network [MLSCN] NIH Chemical Genomics Center [NCGC] MLSCN Grant: MH081283-01A1 PI Name: Holman, T.R., University of California, Santa Cruz Human lipoxygenase 15hLO-2 is a member of the closely related lipoxygenase family of enzymes which catalyze the site-specific oxidation of arachidonic acid to various hormone precursor molecules and as such is a candidate for drug development in a variety of disease areas, such as cancer and inflammation. Inhibition of 15hLO-2 activity was screened by utilizing arachidonic acid as a substrate. The extent of hydroperoxide product formation was measured by a secondary chromogenic reaction in which xylenol orange (XO, Sigma-Aldrich, cat. number 39,818-7) reacts with the ferric ions produced from the reaction between the hydroperoxide and ferrous ions. The Fe(III)-XO complex is characterized with red-shifted absorbance at 560 nm. A purified preparation of human 15hLO-2 was supplied by Professor Ted Holman, University of California, Santa Cruz.
# Assay Protocol: Buffer: 25 mM Hepes pH 7.5, 0.01% Triton X-100. Reagents/Controls: Buffer in columns 3 and 4 as negative control (no enzyme). Substrate solution: 45 uM arachidonic acid (Sigma-Aldrich, St. Louis, MO) final concentration dispensed throughout the plate. Enzyme: 50 nM 15hLO-2 final concentration in columns 1, 2, 5-48. Column 1 is neutral (100% activity). Column 2 contained pin-transferred titration of NDGA (nordihidroguaiaretic acid, Sigma-Aldrich, N 5023, top concentration 10 mM in DMSO, then 1:2 dilution in duplicate). (Dilution factor: 23 nL into 4 uL.) Chromogenic detection reagent (divalent iron/xylenol orange, Fe-XO): 200 uM xylenol orange plus 300 uM ferrous ammonium sulfate prepared freshly in 50 mM sulfuric acid. Assay Steps: Three uL of enzyme were dispensed to 1536-well Greiner black clear bottom plates. Compounds and controls (23 nL) were transferred via Kalypsys PinTool. The plates were incubated for 15 min at room temperature, and then 1 uL of substrate solution was added to start the reaction. After room temperature incubation for 90 minutes, 4 uL of Fe-XO solution was added to each well followed by a short spin (1000 rpm, 15 sec) and the plates were then incubated for 30 min. The absorbance at 405 and 573 nm were measured using ViewLux (Perkin-Elmer) High-throughput CCD imager and absorbance protocol settings. The 573-to-405 absorbance ratio was used to compute reaction progress.
# On the % scale 0 is the no-effect control and ±100 the full control effect; potency means the concentration at half of the fitted maximal effect.
SMILES,"activity change, negative = inhibition",Potency
N#CC(C#N)=Cc1cc(O)c(O)c([N+](=O)[O-])c1,-26.2% (inactive),
Clc1ccc(C(c2ccc(Cl)cc2)n2cc[n+](C[C@@H](OCc3ccc(Cl)cc3Cl)c3ccc(Cl)cc3Cl)c2)cc1,,25.1 µM (active)
CC(C)CC(C)Nc1ccc(Nc2ccccc2)cc1 (stereo not given),,1.58 µM (active)
CC(C)(O)c1[se]c2ccccc2c1I,-11.7% (inactive),
COc1ccccc1-c1[se]c2ccccc2c1I,10.7% (inactive),
CCCCCCCCc1[se]c2ccccc2c1Br,-2.05% (inactive),
CC(C)(O/N=C(\C(=O)N[C@@H]1C(=O)N2C(C(=O)[O-])=C(C[n+]3ccccc3)CS[C@@H]12)c1csc(N)n1)C(=O)O,36.8% [at 25.6 µM] (inactive),
CC(=O)NC(=O)NC(C)Cc1ccccc1 (stereo not given),10.7% [at 57.1 µM] (inactive),
COC(=O)c1ccc2[se]c(CC3CCCCC3)c(I)c2c1,-9.39% (inactive),
CN(C)[C@@H]1C(=O)C(C(N)=O)=C(O)[C@@]2(O)C(=O)C3=C(O)c4c(O)cccc4[C@@](C)(O)C3CC12 (stereo not given in full),7.13% (inactive),
